# Activity calls are given as the source filed them.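 Rule for the calls, unless noted: active = compounds lowering colon cancer cell viability after pretreatment blocking the GSK3B kinase; inactive = the rest.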
# Columns and labels:
# [1] = stimulators of insulin release from INS-1E, primary screen, cell-based, 5 mM glucose, NPC library (AID 1117329;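 active = compound raises insulin release from rat beta cells at 5 mM glucose, no numeric limit stated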); details: rat INS-1E insulin secretion, at 10 µM, stronger effect = higher value
# [2] = growth inhibition of GSK3B-pretreated HCT116 cells – cell-based, CellTiter-Glo, 0.2 to 20 µM (AID 1117336); details: HCT116 viability after GSK3B inhibitor, at 20 µM, stronger effect = higher value
# [3] = inhibition of endothelial tube formation, primary screen, imaging, VEGF stimulated, CD31 staining, tube area, NPC library (AID 1117340;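 active = compound that reduces growth-factor-driven endothelial tube area in a mixed cell culture, no cutoff stated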); details: VEGF-stimulated ADSC/ECFC co-culture, at 10 µM, stronger effect = higher value
# [4] = glucagon-like peptide 1 release enhancers, primary assay, NCI-H716 cell line, NPC library (AID 1117341;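 active = compound raises GLP1 secretion from the human gut endocrine cells, with no numeric limit stated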); details: NCI-H716 cells, at 10 µM, stronger effect = higher value
# [5] = HCT116 colon cancer cell growth inhibition, primary screen, CellTiter-Glo luminescence, NPC library (AID 1117342;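 active = compounds that lower survival of HCT116 colon cancer cells in the luminescence readout, no numeric limit stated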); details: at 20 µM (top of the series)
# [6] = CellTiter-Glo luminescent readout of SW480 viability loss, NPC library primary (AID 1117343;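 active = compounds that lower viability of the colon cancer cells in the luminescence readout, with no numeric limit stated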); details: CellTiter-Glo luminescence; at 20 µM (top of the series)
# [7] = decreased DLD-1 cellular survival, CellTiter-Glo luminescent readout, NPC compound collection, primary HTS (AID 1117346;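 active = compounds that lower survival of DLD-1 colon cancer cells in the luminescence readout, no cutoff given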); details: DLD-1 viability, CellTiter-Glo luminescence; at 20 µM (top of the series)
# [8] = molecular target: 6-phosphogluconate dehydrogenase, decarboxylating (Homo sapiens) (UniProt P52209); experiment: 6PGD enzyme inhibitors, primary screen, biochemical, human, recombinant enzyme, NADPH absorbance (AID 1159550;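 active = at least 20% inhibition of 6-phosphogluconate dehydrogenase activity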); details: recombinant 6PGD, NADPH absorbance 341 nm; at 10 µM; stronger effect = higher value
# [9] = differential killing of epithelial or mesenchymal cells, primary screen, imaging, PC-3E GFP, TEM4-18 mCherry, co-culture (AID 1345086;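 active = compounds killing one labelled cell type while sparing the other, by normalised counts and ratio limits, not self-fluorescent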;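 for all read-outs here: cells exposed to compound for 72 h before imaging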;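 for red/green cell ratio (normalised): normalised mesenchymal count divided by normalised epithelial count so high means epithelial killing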); details: imaging cell counts, at 1 µM; for red/green cell ratio (normalised): actives lie on both sides, counts scaled to control wells, 1 = unselective
# [10] = measured here: epithelial PC-3E GFP cell survival
# [11] = measured here: mesenchymal TEM4-18 mCherry cell survival
# 6-phosphogluconate dehydrogenase, decarboxylating (Homo sapiens), sequence (P52209 whole entry, looked up): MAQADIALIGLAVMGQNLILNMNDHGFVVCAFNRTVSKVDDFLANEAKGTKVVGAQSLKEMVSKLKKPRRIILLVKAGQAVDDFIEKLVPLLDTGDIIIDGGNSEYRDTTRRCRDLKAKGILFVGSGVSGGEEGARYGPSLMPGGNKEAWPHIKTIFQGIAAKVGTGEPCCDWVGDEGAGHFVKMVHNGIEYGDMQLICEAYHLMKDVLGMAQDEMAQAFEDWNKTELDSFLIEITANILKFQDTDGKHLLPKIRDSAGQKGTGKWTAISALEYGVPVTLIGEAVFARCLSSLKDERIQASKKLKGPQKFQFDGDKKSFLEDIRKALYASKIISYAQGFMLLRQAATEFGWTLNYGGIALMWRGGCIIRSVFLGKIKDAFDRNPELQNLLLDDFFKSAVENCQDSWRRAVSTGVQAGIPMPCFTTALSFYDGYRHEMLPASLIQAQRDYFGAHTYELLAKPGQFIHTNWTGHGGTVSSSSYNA
Compound,insulin secretion stimulation [1],viability decrease [2],tube area decrease [3],GLP1 secretion stimulation [4],inhibition of viability [5],viability decrease (inhibition) [6],viability decrease (inhibition) [7],inhibition [8],red/green cell ratio (normalised) [9],"normalised cell number [9, 10]","normalised cell number [9, 11]"
CCCCC(CC)CN=C(N)NC(N)=NCCCCCCN=C(N)NC(N)=NCC(CC)CCCC (centres undefined),22.3% (active),99.1% (active),108% (active),0% (inactive),99.6% (active),97% (active),102% (active),-3.86% (inactive),0.85 (inactive),1.19,1.01
CC(=O)OC/C=C(C)/C=C/C=C(C)/C=C/C1=C(C)CCCC1(C)C,3% (inactive),-11.9% (inactive),0.2% (inactive),5.9% (inactive),2.7% (inactive),-5.5% (inactive),-3.2% (inactive),-10.8% (inactive),0.94 (inactive),1,0.94
Cn1c(=O)c2c(ncn2CCO)n(C)c1=O,1.4% (inactive),15.8% (inactive),-12.3% (inactive),-0.6% (inactive),-8% (inactive),-1.2% (inactive),-21.2% (inactive),-5.12% (inactive),1.06 (inactive),0.95,1.01
N=C(N)N,1.1% (inactive),-1.8% (inactive),12.8% (inactive),-1.2% (inactive),1.3% (inactive),1% (active),-1.3% (inactive),0.391% (inactive),1.05 (inactive),0.94,0.99
CCO/C([O-])=N/c1c[n+](N2CCOCC2)no1,0.9% (inactive),22.3% (inactive),2.4% (inactive),-0.5% (inactive),8.63% (inactive),43.4% (inactive),-1.5% (inactive),16.2% (inactive),0.9 (inactive),1.04,0.94
CC(=O)Oc1ccc(C(c2ccc(OC(C)=O)cc2)c2ccccn2)cc1,2.65% (inactive),41.4% (inactive),15.6% (inactive),5.8% (inactive),67.8% (active),-6% (inactive),53.5% (active),4.53% (inactive),0.85 (inactive),1.24,1.06
NC(Cc1ccc(Cl)cc1)C(=O)O (centres undefined),-1.3% (inactive),-0.7% (inactive),-8.9% (inactive),0.5% (inactive),-7.8% (inactive),13.2% (inactive),-6.55% (inactive),5.29% (inactive),1.13 (inactive),0.99,1.12
O=c1cc[nH]c(=S)[nH]1,-0.7% (inactive),-5.7% (inactive),11.6% (inactive),-6.9% (inactive),1.83% (inactive),-9.6% (inactive),-8.5% (inactive),13.5% (inactive),0.81 (inactive),1.32,1.07
O=C(O)c1cc(O)c(O)c(O)c1,-0.6% (inactive),44.8% (inactive),-2.4% (inactive),5.1% (inactive),1.3% (inactive),36.1% (inactive),39.5% (inactive),3.08% (inactive),0.96 (inactive),1.14,1.09
CC(C)(C)CC(C)(C)c1ccc(O)c(Cc2ccc(Cl)cc2Cl)c1,4.4% (active),99.3% (active),108% (active),117% (active),100% (active),120% (active),102% (active),-15.2% (inactive),0.81 (inactive),1.02,0.82
Cc1c(NC(=O)c2cccnc2)c(=O)n(-c2ccccc2)n1C,-1% (inactive),-14.1% (inactive),7.1% (inactive),-0.1% (inactive),-4.77% (inactive),18.1% (inactive),-19.7% (inactive),-15.8% (inactive),1.04 (inactive),1.05,1.09
C[C@](N)(Cc1ccc(O)cc1)C(=O)O,-0.1% (inactive),0.3% (inactive),-8.2% (inactive),1.3% (inactive),-15.1% (inactive),42.1% (inactive),-1.1% (inactive),-7.56% (inactive),0.89 (inactive),1.18,1.05
Nc1nc2c(c(=O)[nH]1)N(C=O)C(CNc1ccc(C(=O)N[C@@H](CCC(=O)O)C(=O)O)cc1)CN2 (some centres undefined),3.9% (inactive),19.3% (inactive),1.3% (inactive),0.8% (inactive),-11.6% (inactive),24.4% (inactive),-9.9% (inactive),-1.29% (inactive),1.45 (inactive),0.95,1.38
C[N+](C)(C)CCOC(N)=O,-0.5% (inactive),1.3% (inactive),-7.7% (inactive),2.2% (inactive),-2.4% (inactive),-4.8% (inactive),-12.5% (inactive),-13.5% (inactive),1.21 (inactive),0.85,1.03
CC(=O)NO,5.1% (inactive),30.9% (inactive),11.1% (inactive),10.8% (active),10.6% (inactive),69.2% (active),56% (active),-9.51% (inactive),1.09 (inactive),1.08,1.18
O=C(O)c1ccccc1Nc1cccc(C(F)(F)F)c1,0.1% (inactive),91.3% (active),47.5% (active),9.5% (inactive),66.3% (active),70.1% (active),78.8% (active),2.7% (inactive),0.85 (inactive),1.18,1
O=C(CCBr)N1CCN(C(=O)CCBr)CC1,-2.1% (inactive),56.1% (active),60.5% (active),-4.4% (inactive),-0.5% (inactive),3.9% (inactive),-14% (inactive),-1.69% (inactive),1.19 (inactive),1.07,1.28
COc1cc(NS(=O)(=O)c2ccc(N)cc2)ncn1,4.3% (inactive),16.8% (inactive),1.4% (inactive),-4.1% (inactive),3.43% (inactive),-10.6% (inactive),3.8% (inactive),-1.56% (inactive),1.16 (inactive),0.74,0.86
O=C(O)c1ccccc1OP(=O)(O)O,0.8% (inactive),-21.3% (inactive),-18.8% (inactive),1.7% (inactive),1.07% (inactive),6.6% (inactive),-7.1% (inactive),-2.26% (inactive),0.9 (inactive),1.17,1.05
Cc1cc(-c2ccccc2)nnc1NCCN1CCOCC1,-1.9% (inactive),-42.6% (inactive),6.8% (inactive),0.4% (inactive),6.4% (inactive),12.4% (inactive),-6.5% (inactive),3.56% (inactive),1.08 (inactive),1.01,1.08
C[N+]1(CCCCC[N+]2(C)CCCC2)CCCC1,2.5% (inactive),-7% (inactive),-11.3% (inactive),-1.6% (inactive),-2.5% (inactive),-8.4% (inactive),6.3% (inactive),10.2% (inactive),0.92 (inactive),1.09,1
Cc1ccc(C(=O)C(C)CN2CCCCC2)cc1 (centres undefined),0.3% (inactive),-13.7% (inactive),-6.9% (inactive),4.8% (inactive),0.13% (inactive),2.3% (inactive),-3.8% (inactive),7.71% (inactive),1 (inactive),1,1
COC(=O)N/N=C/c1c[n+]([O-])c2ccccc2[n+]1[O-],1.9% (inactive),18.7% (inactive),22.2% (inactive),5.7% (inactive),-3% (inactive),-10.2% (inactive),-4.9% (inactive),11.2% (inactive),0.65 (inactive),1.24,0.81
O=C(O)CCCCCCCC(=O)O,0.4% (inactive),-10.2% (inactive),2.7% (inactive),-4.7% (inactive),-4.13% (inactive),15% (inactive),-3.7% (inactive),-2.42% (inactive),0.99 (inactive),1.08,1.07
CN(C)CCOC(=O)C(c1ccccc1)C1(O)CCCC1 (centres undefined),0.2% (inactive),-18% (inactive),-3.4% (inactive),-3.8% (inactive),50.1% (active),20.7% (inactive),31.8% (inactive),-0.0978% (inactive),1.07 (inactive),1.42,1.52
CO/N=C1\CN(c2nc3c(cc2F)c(=O)c(C(=O)O)cn3C2CC2)CC1CN (centres undefined),3% (inactive),-23.6% (inactive),-6.9% (inactive),1.1% (inactive),-15% (inactive),-14.7% (inactive),-7.2% (inactive),2.88% (inactive),0.94 (inactive),1.32,1.24
CC1(C)S[C@@H]2[C@H](NC(=O)[C@H](N)c3ccccc3)C(=O)N2[C@H]1C(=O)O,-0.2% (inactive),-19% (inactive),16.3% (inactive),1.2% (inactive),-2.8% (inactive),-8.7% (inactive),-9.6% (inactive),9.14% (inactive),0.91 (inactive),1.22,1.12
CCCCC1C(=O)N(c2ccccc2)N(c2ccccc2)C1=O,-1.7% (inactive),-11.7% (inactive),0.7% (inactive),-3.3% (inactive),9.25% (inactive),13.6% (inactive),-12.9% (inactive),1.47% (inactive),0.97 (inactive),1.22,1.19
O=C(O)CCC(=O)c1ccc(-c2ccccc2)cc1,1.1% (inactive),-13% (inactive),14.5% (inactive),0.1% (inactive),12.7% (inactive),13.6% (inactive),0.4% (inactive),8.67% (inactive),1.07 (inactive),1.07,1.15

# Reference: PubChem BioAssay
